Screening data: PubChem, Broad Institute
An excerpt weighted towards active compounds, which were near 2.1% of everything screened.
Shn3 inh set2: reduction of Shn3 3'UTR firefly luciferase signal, primary screen, Schnurri-3 inhibitor project, cell-based, Clone20 osteoblasts, set 2; 360,000 tested, 0.52% active; AID 588674, 2011; inhibition, % at 12.5 µM; Clone20 osteoblast Shn3 3'UTR firefly luciferase, 24 h;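 active = mean inhibition of at least 75% with every replicate also reaching 75%; inconclusive = mean inhibition at least 75% but some replicate below; inactive = mean inhibition below 75%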;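 note: 0% = median of neutral control wells and 100% = pilot-screen positive control compound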
PAX8 inh HTS: inhibitors of PAX8-driven TPO luciferase reporter, primary screen, RMG-I cells, single concentration; SteadyGlo, 24 h; inhibition, % at 12.6 µM; 360,000 tested, 1.2% active; AID 652154, 2013;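 active = mean replicate inhibition at least 60% with every replicate also reaching 60%; inconclusive = only one of the two criteria is met; inactive = mean below 60% and not all replicates reaching 60%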;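 note: luciferase light reporting Pax8 driven TPO promoter activity; plate controls were median of neutral control wells for no effect and mitoxantrone controls for full effect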
aSyn 5UTR inh: MLPCN primary screen, SNCA 5' untranslated region; alpha-synuclein 5'UTR reporter, inhibitor activity; inhibition, % (tested at 7.5 µM); 300,000 tested, 0.82% active; in the data active = inhibition above about 60%; inconclusive = no clear call, values can overlap the other calls;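 note: H4 neuroglioblastoma cells stably carrying SNCA 5'UTR luciferase fusion; 0% = DMSO wells and 100% = positive control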
LMP1 NFkB inh: EBV LMP1-driven NF-kappaB luciferase reporter inhibitors, primary screen, cell-based, luminescence, single point; LMP1-induced NF-kappaB luciferase reporter cells; inhibition, % at 12.5 µM; 350,000 tested, 0.69% active; in the data active = inhibition above about 41%; inconclusive = no clear call, values can overlap the other calls;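 note: 0% = neutral control wells and 100% = reference inhibitor control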
MITF TRPM1 inh: inhibitors of MITF-dependent TRPM1 promoter reporter, primary screen, cell-based, SK-MEL-5, single point, luciferase; SK-MEL-5 TRPM1 promoter luciferase, 24 h; inhibition, % at 12.5 µM; 330,000 tested, 0.83% active; AID 488899, 2010;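 active = mean inhibition across replicates of 60% or more, whatever share of single replicates reaches that level; inconclusive = some that reach 60%, reason not given; inactive = mean inhibition across replicates below 60%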
Numbers without * were called inactive; ? = inconclusive; nt = not tested or not shown.

SMILES	Shn3 inh set2	PAX8 inh HTS	aSyn 5UTR inh	LMP1 NFkB inh	MITF TRPM1 inh
CC(=O)c1cccc(-c2ccnc3c2CC(C(=O)NCc2ccc(F)c(F)c2)O3)c1 (configuration not stated)	20	?	nt	nt	nt
COc1ccccc1NC(=O)N1CCCCN2[C@H](C1)[C@H](c1ccc(-c3cccc(C#N)c3)cc1)[C@@H]2CO	nt	21	nt	nt	nt
CC(C)(C)NC(=O)C(c1ccc(O)cc1)N(C(=O)CCC(=O)Nc1nccs1)c1ccccc1F (configuration not stated)	-6	20	-17	7	2
COC(=O)C1=C(C)N(Cc2ccccc2)C(=NCc2ccccc2)N[C@H]1c1ccccc1	12	6	nt	7	83*
CC(NC(=O)CCc1nnc(-c2ccc(-c3ccccc3)cc2)o1)c1nccs1 (configuration not stated)	50	-30	89*	10	35
CC=Cc1ccc2n(c1=O)C[C@H]1[C@H](CO)[C@@H](C(=O)NCC(F)(F)F)N(CC)[C@@H]21 (mixture of isomers)	nt	-12	nt	nt	nt
CN(C)CCCn1c2c(c(SCC(=O)Nc3ccc4c(c3)OCO4)nc1=O)CCCC2	-24	3	-13	-4	-4
COC(=O)CCN(C(=O)C12CC3CC(CC(C3)C1)C2)c1ccccn1	-11	nt	23	-2	5
COc1cc(S(=O)(=O)N2CCOCC2)ccc1NC(=O)COC(=O)COc1ccccc1	14	0	-10	-10	-5
Cc1ccc(CNC(=O)c2ccc(N3CCC4(CC3)CC(c3ccccc3)=NO4)c([N+](=O)[O-])c2)cc1	57	-2	15	78*	20
CCNc1nc(C)c2cc(Br)c(=O)n(CC)c2n1	47	14	76*	-3	14
O=Cc1cc2ccccc2nc1SCc1ccc(Cl)c(Cl)c1	16	nt	109*	-12	52
C[C@H]1CN([C@@H](C)CO)S(=O)(=O)c2ccc(C#CCN(C)C)cc2O[C@@H]1CN(C)Cc1ccncc1	nt	6	nt	nt	nt
Cc1nn(Cc2noc(C(=O)NC3CCC(C)CC3)n2)c(C)c1Br (configuration not stated)	90*	-3	16	-1	0
[2H]C(CCOS(N)(=O)=O)c1ccc(C(C)(C)C)cc1 (configuration not stated)	1	19	80*	11	83*
O=C1C(Cl)=C(NS(=O)(=O)c2ccc([N+](=O)[O-])cc2)C(=O)c2ccccc21	20	23	1	6	?
CCN(CC)C1=CC(=[N+]2CCCC2)CC(C)(C)C1	77	7	-4	7	46
CCn1c(C)nc2cc(C(=O)NNC(=O)[C@@H](NC(=O)c3cc(OC)cc(OC)c3)C(C)C)ccc21	5	-5	nt	9	10
C[C@@H]1CN([C@H](C)CO)C(=O)c2cc(NS(=O)(=O)c3ccccc3)ccc2O[C@@H](C)CCCCO[C@@H]1CN(C)S(=O)(=O)c1ccc(Cl)cc1	nt	52	nt	nt	nt
COc1ccc(S(=O)(=O)NC(CC(=O)O)c2ccco2)cc1 (configuration not stated)	20	24	-9	3	7
CC1CCN(CCCNS(=O)(=O)c2cc(Br)cc3c2N(C(=O)C2CC2)CC3)CC1	-13	12	5	-8	-5
NC(=O)CCCn1c(C(=O)c2ccc(Cl)cc2)c2ccc([N+](=O)[O-])cc2[n+]1[O-]	-10	47	21	-5	20
O=C(COC(=O)c1ccc[nH]c1=O)NCCC1=CCCCC1	45	-19	nt	-2	2
C[C@@H]1CN([C@H](C)CO)C(=O)Cc2cc(NC(=O)Nc3cccc4ccccc34)ccc2O[C@@H]1CN(C)C(=O)NC1CCCCC1	nt	-2	nt	nt	nt
CCCCCCC(=O)N(O)C1CC(=O)N(c2ccc(Br)cc2)C1=O (configuration not stated)	-10	-9	0	43*	6
SMILES	Shn3 inh set2	PAX8 inh HTS	aSyn 5UTR inh	LMP1 NFkB inh	MITF TRPM1 inh
O=C(/C=C/c1cc(Br)ccc1F)Nc1cccnc1	-44	-18	-118	-3	-35
C[C@@H]1CN([C@H](C)CO)C(=O)c2cc(NC(=O)Cc3ccccc3)ccc2O[C@@H](C)CCCCO[C@@H]1CN(C)C(=O)Nc1cccc2ccccc12	nt	64*	nt	nt	nt
O=C(CCc1nnc(-c2ccc(-c3ccccc3)cc2)o1)NCCc1ccccn1	14	-34	90*	25	18
CCc1ccn2cc(-c3ccc4c(c3)OCO4)nc2c1	81	80*	107*	72*	65*
COc1ccc(C2CC(c3cccs3)=NN2C(=O)c2ccccc2)cc1OC (configuration not stated)	4	-2	8	-14	-8
O=C(c1ccc([N+](=O)[O-])cc1)N1CCSC1c1ccccc1Cl (configuration not stated)	-3	-3	-5	8	3
C[C@@H]1CN([C@H](C)CO)C(=O)c2cc(NS(=O)(=O)c3cccs3)ccc2O[C@@H](C)CCCCO[C@@H]1CN(C)Cc1ccc(C(F)(F)F)cc1	nt	94*	nt	nt	nt
COc1ccc2c3c(n(C)c2c1)[C@@H](CO)N(C(=O)Cc1ccccn1)CC31CN(C)C1	nt	-26	nt	nt	nt
COc1ccc(CCN2C(=O)C=CC2=O)cc1OC	63	95*	nt	-1	24
COc1ccc(C(CCNCc2ccccc2)c2ccc(F)cc2)cc1 (configuration not stated)	18	-5	-41	-4	10
CCN(c1ccccc1)S(=O)(=O)c1ccc(Cl)c(NC(=O)CN(C)Cc2cccc(F)c2)c1	91*	31	nt	9	13
O=c1[nH]c(Nc2nc3ccccc3o2)nc2c1CCCC2	80	nt	48	75*	46
C[C@H]1CN([C@@H](C)CO)C(=O)c2cc(NS(=O)(=O)c3ccccc3)ccc2O[C@H]1CN(C)Cc1ccc(Oc2ccccc2)cc1	nt	-22	nt	nt	nt
CN1CCN(C(=O)c2cccn(Cc3cccc(Cl)c3)c2=O)CC1	-17	-3	5	38	6
O=C(CCC1CCCCC1)Nc1ccccc1O	-94	-125	-163	-8	-98
Oc1c(N=NC(=S)Nc2ccccc2F)c2ccccc2n1Cc1ccccc1	55	21	72*	45*	24
C[C@H](CO)N1C[C@H](C)[C@@H](CN(C)Cc2ccc(C(F)(F)F)cc2)Oc2ccc(NC(=O)Nc3ccc(C(F)(F)F)cc3)cc2CC1=O	nt	57	nt	nt	nt
O=[N+]([O-])c1ccc(-c2ccc(/C=N/Nc3nc(N4CCCC4)nc(N4CCCC4)n3)o2)cc1	33	-2	-13	-111	68*
CCC(=O)N[C@H]1C=C[C@@H](CC(=O)NCC2CC2)O[C@H]1CO	nt	-28	nt	nt	nt
Oc1[nH]c2ccc(Br)cc2c1N=NC(=S)Nc1ccc(F)cc1	20	70*	52	13	27
CCCOc1ccc(/C=C/C(=O)Nc2ccc([N+](=O)[O-])cc2)cc1	nt	27	68*	?	14
O=C(Nc1ccc2nc(-c3cccnc3)[nH]c2c1)C12CC3CC(CC(C3)C1)C2	22	nt	32	-63	-69
CCOc1ccc(C2=Nn3c(nnc3-c3ccccc3OC)SC2)cc1	39	95*	109*	4	42
CCOc1ccccc1C(=O)Nc1ccccc1C(N)=O	4	nt	-9	5	13
